KB-3-1 cytotox: kills parental KB-3-1 adenocarcinoma cells; KB-3-1 viability, CellTiter-Glo ATP luminescence, 72 h; Potency, µM (top dose mostly 46.1 µM), actives largely listed as cytotoxic; actives 1.4% (n = 400,000); AID 1347075; also: potency is read from the fitted curve at half-maximal effect; % is scaled to controls: 0 for no effect and ±100 for the full control effect; nearly all actives have a fitted effect of over 60% in size
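KB-3-1 cells, DMEM (no phenol red) + 10% FBS; compound by pin transfer, 72 h, 37 °C. Readout: CellTiter-Glo luminescence after 10 min. Data normalized, curve-fitted.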
MCF10A rereplic: induces DNA re-replication in MCF 10a normal breast cells; MCF 10A DNA re-replication, Hoechst nuclear intensity, 48 h; Potency, µM (top dose mostly 46.1 µM), for inactives: at the highest dose activity, positive = re-replication, hits mostly activators; actives 2.9% (n = 350,000); AID 624296; also: potency is read from the fitted curve at half-maximal effect; % of control where 0% means no effect; nearly all actives have a fitted effect of over 50% in size
KB-V1 cytotox: kills drug-selected multidrug resistant KB-V1 cells; Potency, µM (top dose mostly 46.1 µM), usual class: cytotoxic; actives 3.4% (n = 400,000); KB-V1 MDR cells viability, CellTiter-Glo, 72 h; also: potency is read from the fitted curve at half-maximal effect; % is scaled to controls: 0 for no effect and ±100 for the full control effect; nearly all actives have a fitted effect of over 60% in size
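KB-V1 cells (P-gp-expressing MDR subline of KB-3-1) in phenol-red-free DMEM with 10% FBS were exposed to library compounds over a concentration series for 72 h at 37 degrees C. Viability read by CellTiter-Glo luminescence; concentration-effect curves fitted after normalization.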
hERG WT inh: blocks the wildtype human KCNH2 potassium channel; Q12809; U2OS, BacMam KCNH2, thallium flux FluxOr; hits give low values; activity change, % at 1.84 µM; actives 0.37% (n = 340,000);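 active = maximum activity change below -70%; inconclusive = maximum activity change between -70% and -50%; inactive = maximum activity change above -50%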; also: % is scaled to controls: 0 for no effect and ±100 for the full control effect
Target sequence (Q12809 whole entry, looked up): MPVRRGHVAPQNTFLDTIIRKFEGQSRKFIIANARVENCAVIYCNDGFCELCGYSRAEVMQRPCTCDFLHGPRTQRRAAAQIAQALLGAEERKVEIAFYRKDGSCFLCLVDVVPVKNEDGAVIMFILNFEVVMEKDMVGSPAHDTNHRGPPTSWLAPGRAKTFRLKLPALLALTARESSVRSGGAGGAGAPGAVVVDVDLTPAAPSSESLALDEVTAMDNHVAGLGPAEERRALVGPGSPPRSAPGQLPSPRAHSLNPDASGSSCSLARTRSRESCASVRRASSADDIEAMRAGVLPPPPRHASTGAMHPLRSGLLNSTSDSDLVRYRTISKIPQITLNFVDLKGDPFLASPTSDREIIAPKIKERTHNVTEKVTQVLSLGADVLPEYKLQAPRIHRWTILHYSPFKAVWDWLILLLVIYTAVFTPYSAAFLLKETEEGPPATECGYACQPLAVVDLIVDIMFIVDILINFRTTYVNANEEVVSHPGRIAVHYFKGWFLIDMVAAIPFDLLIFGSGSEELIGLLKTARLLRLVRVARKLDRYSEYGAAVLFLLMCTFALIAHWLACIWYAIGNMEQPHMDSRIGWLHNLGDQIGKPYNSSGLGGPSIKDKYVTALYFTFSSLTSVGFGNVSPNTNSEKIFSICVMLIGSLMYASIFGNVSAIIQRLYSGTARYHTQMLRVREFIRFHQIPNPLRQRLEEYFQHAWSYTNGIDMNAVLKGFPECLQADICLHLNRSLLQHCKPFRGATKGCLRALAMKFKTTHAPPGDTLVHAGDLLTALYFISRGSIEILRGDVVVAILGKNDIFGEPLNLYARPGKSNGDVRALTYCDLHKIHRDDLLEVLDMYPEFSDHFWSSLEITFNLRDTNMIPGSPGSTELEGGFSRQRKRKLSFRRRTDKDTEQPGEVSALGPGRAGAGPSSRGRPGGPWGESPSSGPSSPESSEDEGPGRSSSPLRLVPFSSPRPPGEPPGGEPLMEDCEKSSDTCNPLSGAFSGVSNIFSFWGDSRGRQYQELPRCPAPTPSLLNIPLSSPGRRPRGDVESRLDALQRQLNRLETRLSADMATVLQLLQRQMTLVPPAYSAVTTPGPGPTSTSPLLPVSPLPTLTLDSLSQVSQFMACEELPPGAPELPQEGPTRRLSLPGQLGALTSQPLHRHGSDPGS
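U2OS cells were transduced with wild-type KCNH2 virus (2.03 x 10^8 / mL) for 4 h at room temperature, then cultured overnight at 37 C. Thallium flux was read with FluxOr dye. Rate constants were normalized to DMSO controls.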
SW480 rereplic: induces DNA re-replication in SW480 colon adenocarcinoma cells. SW480 DNA re-replication, Hoechst DNA content imaging, 48 h. Potency, µM (top dose mostly 46.1 µM), inactives show top-dose re-replication activation, hits mostly activators. actives 1.8% (n = 340,000). AID 624297; also: potency is read from the fitted curve at half-maximal effect; % of control where 0% means no effect; nearly all actives have a fitted effect of over 55% in size
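Treated cells incubate 48 hr (37 C, 5% CO2), are stained 40 min with Hoechst, and nuclear fluorescence is enumerated; a rise in nuclei with high DNA signal marks re-replication.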
KCNH2 3.1 inh: KCNH2 3.1 (human) potassium channel inhibition | U2OS KCNH2 3.1, thallium flux FluxOr; hits give low values | actives 0.95% (n = 340,000) | activity change, % (tested at about 1.8 µM);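 active = maximum activity change below -70%; inconclusive = maximum activity change from -70% to -50%; inactive = maximum activity change above -50%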;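 also: thallium influx rate constant from kinetic fluorescence after stimulation buffer; % is scaled to controls: 0 for no effect and ±100 for the full control effect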
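Steps: virus added to U2OS suspension (4 h, RT, dark); medium with 10% FBS added, cells plated, 37 C overnight; FluxOr/Red40 loading buffer 45 min RT; stimulation buffer, 2 min kinetic read; rate constant normalized.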
The depositor's hits bear a star; i = inactive; ? = inconclusive; . = no result shown; [ ] = remark or other dose. Shown are actives, neighbours in structure and some others; about 7.6% of the full set was active somewhere. Unless noted, calls follow the shape of the dose curve; as a rule, active = well fitted curve in the direction sought with a large enough effect; inconclusive = small, poorly fitted or top-dose-only effect, or another doubt; inactive = no such curve, though single readings can be large; an effect the other way counts as inactive or inconclusive.

SMILES	KB-3-1 cytotox	MCF10A rereplic	KB-V1 cytotox	hERG WT inh	SW480 rereplic	KCNH2 3.1 inh
CCOc1cc2c3c(c1)C(C)CC(C)(C)N3C(=O)C2=O (stereo not drawn)	i	?	15µM*	1	?	13
NS(=O)(=O)c1cc(C(=O)OCC(=O)Nc2ccc(Cl)cc2[N+](=O)[O-])ccc1Cl	i	-6%	i	13	6%	0
COc1ccccc1N(C)S(=O)(=O)c1ccc(C(=O)N(C)Cc2cccc(OC)c2OC)cc1	i	.	i	26	.	9
Cc1ccc(SCC(=O)OCC(=O)N(C)CC(=O)Nc2ccc(F)cc2)cc1C	i	2%	i	-25	6%	-9
CC(C)N(Cc1ccccc1)C(=O)c1nc(-c2ccc(Cl)cc2)n2c1CCCCC2	i	.	16µM*	.	.	.
O=S(=O)(c1ccc(S(=O)(=O)N2CCN3CCCC3C2)cc1)N1CCCC1 (stereo not drawn)	i	-1%	?	2	-1%	-1
Cc1c(C(=O)Nc2nccs2)sc2nc(-c3cccs3)cc(C(F)(F)F)c12	9.2µM*	?	?	11	?	1
O=C(COc1ccc([N+](=O)[O-])cc1Cl)NCCc1ccccc1	i	-4%	21µM*	-4	18%	-5
CC(C)C1=CC2=CC[C@@H]3[C@](C)(CCC[C@@]3(C)C(=O)O)[C@H]2CC1	.	2%	.	.	-10%	.
Nc1nonc1-c1nc2ccccc2n1Cc1cccc(Cl)c1	i	.	i	.	.	.
COc1ccc(/C=C2\SC(=O)N(CC(=O)Nc3ccc(F)cc3)C2=O)cc1O	i	26µM*	i	4	-13%	9
O=C(COC(=O)c1cccnc1Cl)NCc1ccco1	i	-2%	i	2	-16%	4
C[C@H]1CN([C@@H](C)CO)C(=O)CCCn2cc(nn2)CO[C@@H]1CN(C)S(=O)(=O)c1cccc(F)c1	i	.	i	-12	.	-23
Cc1c(-c2nsc(NC(=O)c3cccs3)n2)nnn1-c1ccc(Cl)cc1	i	.	i	.	.	.
Cc1nonc1CN(C)C(=O)CC1C(=O)NCCN1Cc1cccc(C(F)(F)F)c1 (stereo not drawn)	i	9%	i	-8	-9%	3
Cc1cc(C(=O)CSc2nnc(N)s2)c(C)n1Cc1cccs1	?	16%	23µM*	3	-70%	-16
O=C(NCc1ccc2c(c1)OCO2)C1CC(c2cccc(Br)c2)=NO1 (stereo not drawn)	i	12µM*	i	-5	-11%	-7
Cc1ccccc1C(=O)NC1CCN(CC(=O)N2CCCCC2C)CC1 (stereo not drawn)	i	-7%	i	-81*	-1%	-6
CCCCC1(Cc2ccc([N+](=O)[O-])cc2)C(=O)N(c2ccccc2)N(c2ccccc2)C1=O	?	?	16µM*	-8	14%	-23
S=C1SCN(Cc2cccs2)CN1Cc1cccs1	?	.	i	-8	.	5
Cc1ccc(NC(=O)CSc2nnc(-c3cnccn3)n2Cc2ccco2)cc1	i	11%	7.3µM*	-1	-3%	-8
O=S(=O)(NCC1CCCO1)c1ccccc1F (stereo not drawn)	i	-7%	i	-1	-7%	4
O=C(CCCO)NNc1c2ccccc2nc2ccccc12	i	-5%	i	4	?	10
O=c1[nH][nH]c2c1[C@H](c1ccc(F)cc1)O[C@H](CCc1ccccc1)C2	i	.	i	.	.	.
Cc1nc(NC(=O)c2ccco2)sc1C(=O)Nc1ccc(Br)cc1	?	23µM*	i	-2	1%	1
SMILES	KB-3-1 cytotox	MCF10A rereplic	KB-V1 cytotox	hERG WT inh	SW480 rereplic	KCNH2 3.1 inh
Nc1c(Cl)cc(/C=C2\C=Cc3ccccc32)cc1Cl	i	.	i	.	.	.
C[C@H]1CN([C@@H](C)CO)C(=O)Cc2cc(NC(=O)Cc3cn(C)c4ccccc34)ccc2O[C@@H]1CN(C)S(=O)(=O)c1cn(C)cn1	i	-1%	i	-14	3.7µM*	-9
N#Cc1c(-c2ccccc2)cc(-c2cccs2)nc1SCC(=O)O	i	29%	i	5	-2%	2
CCOC(=O)C1=C(CN(CC)Cc2ccccc2)NC(=O)NC1c1ccc(Cl)cc1 (stereo not drawn)	i	.	i	.	.	.
COc1cc(OC)c(/C=C/c2cc(/C=C/c3c(OC)cc(OC)cc3OC)[n+](C)c3ccccc23)c(OC)c1	23µM*	.	i	.	.	.
FC(F)(F)c1ccc(/C=N/NC(=S)NC2CCCCC2)cc1	i	18µM*	i	10	10%	-4
O=C(c1cc2ncc(CCCl)cn2n1)N1CCCCCC1	i	-5%	i	-9	?	1
Fc1ccc(C2c3cccn3CCN2C(=S)Nc2cccc(Br)c2)cc1 (stereo not drawn)	?	23µM*	?	-9	-1%	-20
COc1ccc(C2=Nn3c(nnc3-c3ccc(OC)cc3)SC2)cc1	0.65µM*	0.92µM*	1.3µM*	15	1.8µM*	-9
Cc1cc(NC(=O)NN2CCOCC2)nn1-c1c(Cl)cccc1Cl	i	-25%	i	-3	-59%	0
CC(NC(=O)c1cccnc1)C(c1cccs1)N1CCN(C)CC1 (stereo not drawn)	i	17%	i	3	-11%	-6
O=C(NCCN1CCOCC1)C(=O)NCC1OCCN1S(=O)(=O)c1ccc(Cl)cc1 (stereo not drawn)	i	.	i	17	.	19
CCOC(=O)c1cc(-c2ccccc2)sc1NC(=O)C(C)Sc1nnc(N)s1 (stereo not drawn)	?	?	2.1µM*	5	?	27
c1ccc(OCCN2CCNCC2)cc1	i	10%	i	-4	-6%	-12
Oc1c(Cl)cc(Cl)cc1C1=NNC(c2ccc(Cl)cc2)C1 (stereo not drawn)	i	16µM*	?	-26	?	-1
O=C(CSC(=S)N1CCCC1)N(Cc1nnc(-c2ccccc2Cl)o1)C1CC1	i	0%	4.6µM*	13	-5%	3
Cc1cc(C)c2cc(CN(CC3CCCO3)S(=O)(=O)c3ccc4c(c3)OCCO4)c(=O)[nH]c2c1 (stereo not drawn)	i	-46%	16µM*	7	24%	-10
CCOc1ccc(Nc2ncnc3c2cnn3Cc2ccccc2)cc1	i	5%	?	-6	-6%	0

Screens: PubChem BioAssay, National Center for Advancing Translational Sciences (NCATS)
